What all share (assay): PBM; 200 nM protein, PBS
Holding throughout (settings): dsDNA, one strand shown

For assay [1], the target named is MSX2 (Homo sapiens, UniProt P35548 130-214, R199I).
The target of assay [2] is MSX2 (Homo sapiens, UniProt P35548 130-214).
The target of assay [3] is MSX2 (Homo sapiens, UniProt P35548 130-214, F161Y).
For assay [4], the target named is ALX1 (Homo sapiens, UniProt Q15699 118-204, L144V).
The target in assay [5] is ALX1 (Homo sapiens, UniProt Q15699 118-204, L144R).
Assay [6] concerns the target ALX1 (Homo sapiens, UniProt Q15699 118-204).
Assay [7] concerns the target PROP1 (Homo sapiens, UniProt O75360 56-141).
Assay [8] deals with PROP1 (Homo sapiens, UniProt O75360 56-141, R99H).
The target in assay [9] is VAX1 (Homo sapiens, UniProt Q5SQQ9 86-172).
The target of assay [10] is PROP1 (Homo sapiens, UniProt O75360 56-141, F88S).
For assay [11], the target named is VAX1 (Homo sapiens, UniProt Q5SQQ9 86-172, T142I).
In assay [12] the target is VAX1 (Homo sapiens, UniProt Q5SQQ9 86-172, K157R).
Assay [13] concerns the target HOXD13 (Homo sapiens, UniProt P35453 263-343, T313R).
Assay [14] concerns the target HOXD13 (Homo sapiens, UniProt P35453 263-343).
Assay [15] has as its target HOXD13 (Homo sapiens, UniProt P35453 263-343, T313A).
Assay [16] concerns the target HOXA2 (Homo sapiens, UniProt O43364 129-215, R185K).
Assay [17] concerns the target PITX2 (Homo sapiens, UniProt Q99697 72-157).
For assay [18], the target named is ALX3 (Homo sapiens, UniProt O95076 139-225).
In assay [19] the target is ALX3 (Homo sapiens, UniProt O95076 139-225, L168Q).
In assay [20] the target is ALX3 (Homo sapiens, UniProt O95076 139-225, L168V).
Assay [21] addresses ALX3 (Homo sapiens, UniProt O95076 139-225, N203S).
Assay [22] addresses HOXA4 (Homo sapiens, UniProt Q00056 201-287, W262F).

ALX1 (Homo sapiens, UniProt Q15699 118-204, L144V), sequence (Q15699 118-204 L144V): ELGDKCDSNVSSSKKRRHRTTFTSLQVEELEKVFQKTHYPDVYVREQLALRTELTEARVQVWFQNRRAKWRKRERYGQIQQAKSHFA
ALX1 (Homo sapiens, UniProt Q15699 118-204), sequence (Q15699 118-204): as the sequence (Q15699 118-204 L144V) above, with V27L counted along it
ALX1 (Homo sapiens, UniProt Q15699 118-204, L144R), sequence (Q15699 118-204 L144R): as the sequence (Q15699 118-204 L144V) above, with V27R counted along it
MSX2 (Homo sapiens, UniProt P35548 130-214, R199I), sequence (P35548 130-214 R199I): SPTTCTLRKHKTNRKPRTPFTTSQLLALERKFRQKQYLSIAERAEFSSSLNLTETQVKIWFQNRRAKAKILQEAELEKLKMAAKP
MSX2 (Homo sapiens, UniProt P35548 130-214, F161Y), sequence (P35548 130-214 F161Y): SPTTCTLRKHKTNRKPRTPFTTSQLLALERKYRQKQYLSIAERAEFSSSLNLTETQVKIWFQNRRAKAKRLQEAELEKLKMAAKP
MSX2 (Homo sapiens, UniProt P35548 130-214), sequence (P35548 130-214): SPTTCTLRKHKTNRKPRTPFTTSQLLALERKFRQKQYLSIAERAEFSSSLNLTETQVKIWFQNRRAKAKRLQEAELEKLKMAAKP
ALX3 (Homo sapiens, UniProt O95076 139-225), sequence (O95076 139-225): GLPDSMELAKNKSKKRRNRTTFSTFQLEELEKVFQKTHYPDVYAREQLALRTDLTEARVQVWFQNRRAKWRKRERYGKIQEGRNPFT
VAX1 (Homo sapiens, UniProt Q5SQQ9 86-172, K157R), sequence (Q5SQQ9 86-172 K157R): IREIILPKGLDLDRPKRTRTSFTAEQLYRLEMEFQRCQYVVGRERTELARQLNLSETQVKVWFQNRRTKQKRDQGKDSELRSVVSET
VAX1 (Homo sapiens, UniProt Q5SQQ9 86-172), sequence (Q5SQQ9 86-172): as the sequence (Q5SQQ9 86-172 K157R) above, with R72K counted along it
ALX3 (Homo sapiens, UniProt O95076 139-225, N203S), sequence (O95076 139-225 N203S): as the sequence (O95076 139-225) above, with N65S counted along it
ALX3 (Homo sapiens, UniProt O95076 139-225, L168V), sequence (O95076 139-225 L168V): as the sequence (O95076 139-225) above, with L30V counted along it
ALX3 (Homo sapiens, UniProt O95076 139-225, L168Q), sequence (O95076 139-225 L168Q): as the sequence (O95076 139-225) above, with L30Q counted along it
VAX1 (Homo sapiens, UniProt Q5SQQ9 86-172, T142I), sequence (Q5SQQ9 86-172 T142I): as the sequence (Q5SQQ9 86-172 K157R) above, with T57I, R72K counted along it
PROP1 (Homo sapiens, UniProt O75360 56-141, R99H), sequence (O75360 56-141 R99H): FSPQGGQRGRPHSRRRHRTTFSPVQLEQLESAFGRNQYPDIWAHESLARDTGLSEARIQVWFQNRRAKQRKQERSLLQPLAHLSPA
HOXD13 (Homo sapiens, UniProt P35453 263-343), sequence (P35453 263-343): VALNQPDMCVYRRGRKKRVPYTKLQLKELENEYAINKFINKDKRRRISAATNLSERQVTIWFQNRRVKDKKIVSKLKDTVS
HOXD13 (Homo sapiens, UniProt P35453 263-343, T313A), sequence (P35453 263-343 T313A): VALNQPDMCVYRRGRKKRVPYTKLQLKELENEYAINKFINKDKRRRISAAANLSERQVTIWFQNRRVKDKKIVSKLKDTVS
PROP1 (Homo sapiens, UniProt O75360 56-141, F88S), sequence (O75360 56-141 F88S): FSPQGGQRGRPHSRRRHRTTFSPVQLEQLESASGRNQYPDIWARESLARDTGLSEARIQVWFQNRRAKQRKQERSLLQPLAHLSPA
PROP1 (Homo sapiens, UniProt O75360 56-141), sequence (O75360 56-141): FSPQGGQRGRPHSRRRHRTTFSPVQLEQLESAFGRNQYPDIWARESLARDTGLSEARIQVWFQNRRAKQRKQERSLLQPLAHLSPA
HOXD13 (Homo sapiens, UniProt P35453 263-343, T313R), sequence (P35453 263-343 T313R): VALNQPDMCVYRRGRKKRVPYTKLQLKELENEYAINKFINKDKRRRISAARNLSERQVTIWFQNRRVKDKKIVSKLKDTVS
HOXA4, sequence (Q00056 201-287 W262F): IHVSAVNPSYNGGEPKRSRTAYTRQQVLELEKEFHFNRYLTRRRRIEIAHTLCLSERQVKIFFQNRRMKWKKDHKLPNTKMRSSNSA
HOXA2, sequence (O43364 129-215 R185K): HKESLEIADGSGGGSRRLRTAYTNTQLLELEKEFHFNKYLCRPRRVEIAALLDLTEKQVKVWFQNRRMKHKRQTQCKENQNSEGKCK

On to GAGGAAGC, for which the binding signal is 9.59 upbm affinity estimate (log intensity, higher = more binding, comparable within an allelic series) in [1]; 9.52 upbm affinity estimate (log intensity, higher = more binding, comparable within an allelic series) in assay [2]; 9.52 upbm affinity estimate (log intensity, higher = more binding, comparable within an allelic series) in assay [3].

ATAATCAC: the binding signal in [1] is 11.1 upbm affinity estimate (log intensity, higher = more binding, comparable within an allelic series).

Take CCACTGGC: the binding signal is 9.65 upbm affinity estimate (log intensity, higher = more binding, comparable within an allelic series) in [1]; 9.69 upbm affinity estimate (log intensity, higher = more binding, comparable within an allelic series) in [2]; 9.68 upbm affinity estimate (log intensity, higher = more binding, comparable within an allelic series) in [3].

On to AGCGCCGG, for which the binding signal in [1] was 9.57 upbm affinity estimate (log intensity, higher = more binding, comparable within an allelic series); in assay [2], 9.53 upbm affinity estimate (log intensity, higher = more binding, comparable within an allelic series); in assay [3] it was 9.52 upbm affinity estimate (log intensity, higher = more binding, comparable within an allelic series).

For GCAATCAA, in [1], the binding signal was 10.9 upbm affinity estimate (log intensity, higher = more binding, comparable within an allelic series).

Turning to CCTACGGC, the binding signal in assay [1] is 9.61 upbm affinity estimate (log intensity, higher = more binding, comparable within an allelic series); in assay [4], 6.56 upbm affinity estimate (log intensity, higher = more binding, comparable within an allelic series); in [5], 6.66 upbm affinity estimate (log intensity, higher = more binding, comparable within an allelic series); in assay [2], 9.61 upbm affinity estimate (log intensity, higher = more binding, comparable within an allelic series); in assay [3], 9.63 upbm affinity estimate (log intensity, higher = more binding, comparable within an allelic series); in [6] it was 6.68 upbm affinity estimate (log intensity, higher = more binding, comparable within an allelic series).

In the case of CCCTAGCG, the binding signal was 9.48 upbm affinity estimate (log intensity, higher = more binding, comparable within an allelic series) in [1]; 9.29 upbm affinity estimate (log intensity, higher = more binding, comparable within an allelic series) in [2]; 6.52 upbm affinity estimate (log intensity, higher = more binding, comparable within an allelic series) in [7]; 6.7 upbm affinity estimate (log intensity, higher = more binding, comparable within an allelic series) in [8]; 6.79 upbm affinity estimate (log intensity, higher = more binding, comparable within an allelic series) in [9]; 6.73 upbm affinity estimate (log intensity, higher = more binding, comparable within an allelic series) in assay [10]. Further, the binding signal in assay [3] is 9.37 upbm affinity estimate (log intensity, higher = more binding, comparable within an allelic series); in [11], 7.2 upbm affinity estimate (log intensity, higher = more binding, comparable within an allelic series); in assay [12], 6.92 upbm affinity estimate (log intensity, higher = more binding, comparable within an allelic series).

Regarding GAAGCAGC, the binding signal in [1] was 9.64 upbm affinity estimate (log intensity, higher = more binding, comparable within an allelic series); in assay [2], 9.57 upbm affinity estimate (log intensity, higher = more binding, comparable within an allelic series); in [9] it was 7.06 upbm affinity estimate (log intensity, higher = more binding, comparable within an allelic series); in assay [3], 9.57 upbm affinity estimate (log intensity, higher = more binding, comparable within an allelic series); in assay [11], 7.19 upbm affinity estimate (log intensity, higher = more binding, comparable within an allelic series); in assay [12], 6.96 upbm affinity estimate (log intensity, higher = more binding, comparable within an allelic series).

In the case of GATAATCA, in assay [1], the binding signal is 10.9 upbm affinity estimate (log intensity, higher = more binding, comparable within an allelic series).

As for ATTAAGAA, the binding signal is 11.3 upbm affinity estimate (log intensity, higher = more binding, comparable within an allelic series) in assay [1]; 12 upbm affinity estimate (log intensity, higher = more binding, comparable within an allelic series) in [2]; 11.7 upbm affinity estimate (log intensity, higher = more binding, comparable within an allelic series) in assay [3].

For AGCGGGGC, the binding signal in [1] was 9.48 upbm affinity estimate (log intensity, higher = more binding, comparable within an allelic series); in assay [13], 9.49 upbm affinity estimate (log intensity, higher = more binding, comparable within an allelic series); in assay [14], 9.31 upbm affinity estimate (log intensity, higher = more binding, comparable within an allelic series); in assay [2] it was 9.55 upbm affinity estimate (log intensity, higher = more binding, comparable within an allelic series); in assay [15] it was 9.49 upbm affinity estimate (log intensity, higher = more binding, comparable within an allelic series); in assay [3] it was 9.55 upbm affinity estimate (log intensity, higher = more binding, comparable within an allelic series).

With CCTGAGCC, the binding signal in assay [1] is 9.54 upbm affinity estimate (log intensity, higher = more binding, comparable within an allelic series); in [2] it was 9.53 upbm affinity estimate (log intensity, higher = more binding, comparable within an allelic series); in [3], 9.53 upbm affinity estimate (log intensity, higher = more binding, comparable within an allelic series).

Take GTAATCAA: the binding signal in assay [1] was 11.1 upbm affinity estimate (log intensity, higher = more binding, comparable within an allelic series); in assay [16], 13.1 upbm affinity estimate (log intensity, higher = more binding, comparable within an allelic series).

Turning to AATTACTG, the binding signal was 12.1 upbm affinity estimate (log intensity, higher = more binding, comparable within an allelic series) in assay [1]; 13.3 upbm affinity estimate (log intensity, higher = more binding, comparable within an allelic series) in assay [2]; 12.9 upbm affinity estimate (log intensity, higher = more binding, comparable within an allelic series) in assay [3].

As for AATTTTTA, the binding signal is 11.1 upbm affinity estimate (log intensity, higher = more binding, comparable within an allelic series) in assay [1]; 11.9 upbm affinity estimate (log intensity, higher = more binding, comparable within an allelic series) in assay [2]; 11.6 upbm affinity estimate (log intensity, higher = more binding, comparable within an allelic series) in assay [3].

As for CCTGACTC, the binding signal in assay [1] was 9.6 upbm affinity estimate (log intensity, higher = more binding, comparable within an allelic series); in assay [2], 9.49 upbm affinity estimate (log intensity, higher = more binding, comparable within an allelic series); in assay [3], 9.54 upbm affinity estimate (log intensity, higher = more binding, comparable within an allelic series).

On to CAATCAAA, for which, in [1], the binding signal was 10.9 upbm affinity estimate (log intensity, higher = more binding, comparable within an allelic series).

Consider GATGTTTA, for which the binding signal is 10.5 upbm affinity estimate (log intensity, higher = more binding, comparable within an allelic series) in assay [1]; 10.9 upbm affinity estimate (log intensity, higher = more binding, comparable within an allelic series) in [2]; 10.8 upbm affinity estimate (log intensity, higher = more binding, comparable within an allelic series) in assay [3].

Turning to CACGCTCG, the binding signal in assay [17] is 7.92 upbm affinity estimate (log intensity, higher = more binding, comparable within an allelic series).

For the sequence AGAGCGCC, the binding signal was 7.87 upbm affinity estimate (log intensity, higher = more binding, comparable within an allelic series) in assay [18]; 7.76 upbm affinity estimate (log intensity, higher = more binding, comparable within an allelic series) in [19]; 7.79 upbm affinity estimate (log intensity, higher = more binding, comparable within an allelic series) in assay [20]; 7.78 upbm affinity estimate (log intensity, higher = more binding, comparable within an allelic series) in assay [21].

For CCGGGCCG, the binding signal in [18] is 7.76 upbm affinity estimate (log intensity, higher = more binding, comparable within an allelic series); in [19], 7.74 upbm affinity estimate (log intensity, higher = more binding, comparable within an allelic series); in [20], 7.65 upbm affinity estimate (log intensity, higher = more binding, comparable within an allelic series); in assay [21], 7.67 upbm affinity estimate (log intensity, higher = more binding, comparable within an allelic series).

For the sequence CTAATGAA, in assay [22], the binding signal is 11.5 upbm affinity estimate (log intensity, higher = more binding, comparable within an allelic series).

Consider ATGTGTAA, for which the binding signal in [4] is 8.64 upbm affinity estimate (log intensity, higher = more binding, comparable within an allelic series); in assay [5], 8.5 upbm affinity estimate (log intensity, higher = more binding, comparable within an allelic series); in assay [6] it was 8.88 upbm affinity estimate (log intensity, higher = more binding, comparable within an allelic series).

For the sequence CCGTATTA, the binding signal is 8.94 upbm affinity estimate (log intensity, higher = more binding, comparable within an allelic series) in [4]; 8.73 upbm affinity estimate (log intensity, higher = more binding, comparable within an allelic series) in [5]; 9.27 upbm affinity estimate (log intensity, higher = more binding, comparable within an allelic series) in assay [6].

With CACTATTA, the binding signal was 9.26 upbm affinity estimate (log intensity, higher = more binding, comparable within an allelic series) in assay [4]; 9.02 upbm affinity estimate (log intensity, higher = more binding, comparable within an allelic series) in [5]; 9.61 upbm affinity estimate (log intensity, higher = more binding, comparable within an allelic series) in [6].

Turning to CGCCGAGA, the binding signal in assay [4] was 6.15 upbm affinity estimate (log intensity, higher = more binding, comparable within an allelic series); in assay [5], 6.32 upbm affinity estimate (log intensity, higher = more binding, comparable within an allelic series); in [6], 6.31 upbm affinity estimate (log intensity, higher = more binding, comparable within an allelic series).

GACTCCCC: the binding signal was 6.43 upbm affinity estimate (log intensity, higher = more binding, comparable within an allelic series) in assay [4]; 6.48 upbm affinity estimate (log intensity, higher = more binding, comparable within an allelic series) in assay [5]; 6.25 upbm affinity estimate (log intensity, higher = more binding, comparable within an allelic series) in [6].

Consider CGTATAAG, for which the binding signal was 8.14 upbm affinity estimate (log intensity, higher = more binding, comparable within an allelic series) in [4]; 8.05 upbm affinity estimate (log intensity, higher = more binding, comparable within an allelic series) in assay [5]; 8.12 upbm affinity estimate (log intensity, higher = more binding, comparable within an allelic series) in assay [6].

Take CCAGCGGC: the binding signal in assay [4] was 6.38 upbm affinity estimate (log intensity, higher = more binding, comparable within an allelic series); in assay [5], 6.67 upbm affinity estimate (log intensity, higher = more binding, comparable within an allelic series); in [6], 6.48 upbm affinity estimate (log intensity, higher = more binding, comparable within an allelic series).

As for AAGACAAT, the binding signal was 8.75 upbm affinity estimate (log intensity, higher = more binding, comparable within an allelic series) in [4]; 8.63 upbm affinity estimate (log intensity, higher = more binding, comparable within an allelic series) in assay [5]; 8.96 upbm affinity estimate (log intensity, higher = more binding, comparable within an allelic series) in assay [6].

Consider CGACGGCG, for which the binding signal in assay [4] is 6.62 upbm affinity estimate (log intensity, higher = more binding, comparable within an allelic series); in assay [5], 6.71 upbm affinity estimate (log intensity, higher = more binding, comparable within an allelic series); in assay [6] it was 6.56 upbm affinity estimate (log intensity, higher = more binding, comparable within an allelic series).

GCACCAGC: the binding signal is 6.41 upbm affinity estimate (log intensity, higher = more binding, comparable within an allelic series) in [4]; 6.46 upbm affinity estimate (log intensity, higher = more binding, comparable within an allelic series) in assay [5]; 6.19 upbm affinity estimate (log intensity, higher = more binding, comparable within an allelic series) in [6].

The record behind these values is paper PMC11006913.
